67 compounds from PubChem BioAssay AID504332 (National Center for Advancing Translational Sciences (NCATS), 2011) can be followed below.

Several values for one entry are separate records, joined by “and”; a condition that tells them apart may be missing. Equal entries are not always repeated. Out of some 350,000 compounds screened, about 31,000 (8.9%) were called active. Roughly 15% stayed inconclusive and do not appear here. Calls come from the whole dose curve; as a rule, active = well fitted inhibition curve with a large enough effect; inconclusive = small, poorly fitted or top-dose-only effect; inactive = no such curve, though single readings can be large or run the other way. What follows is part of a selection rich in actives, with near analogues and random picks from the rest. A call without a number means that no potency is given here. The source holds several records for some structures; these can differ, active in one and inactive in another.
Potency is the fitted concentration of half-maximal effect.

The target of this assay is Histone-lysine N-methyltransferase EHMT2 (Homo sapiens) (UniProt Q96KQ7). Nature of the assay: qHTS Assay for Inhibitors of Histone Lysine Methyltransferase G9a. Note: nearly all actives have a fitted effect of over 75% in size. The note with it: G9a H3K9 monomethylation, AlphaScreen, 2 h; series mostly up to 59 µM. The gist of the method: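 Enzyme 20 nM + cpd, 15 min RT; add b-H3K9 pep 500 nM / SAM 20 uM; 2 h RT; anti-H3K9me1 Ab 0.5 ug/mL + SA donor / anti-rabbit acceptor beads 20 ug/mL each, 10 min; AlphaScreen read.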
Histone-lysine N-methyltransferase EHMT2 (Homo sapiens), sequence (Q96KQ7 913-1193 limits assumed): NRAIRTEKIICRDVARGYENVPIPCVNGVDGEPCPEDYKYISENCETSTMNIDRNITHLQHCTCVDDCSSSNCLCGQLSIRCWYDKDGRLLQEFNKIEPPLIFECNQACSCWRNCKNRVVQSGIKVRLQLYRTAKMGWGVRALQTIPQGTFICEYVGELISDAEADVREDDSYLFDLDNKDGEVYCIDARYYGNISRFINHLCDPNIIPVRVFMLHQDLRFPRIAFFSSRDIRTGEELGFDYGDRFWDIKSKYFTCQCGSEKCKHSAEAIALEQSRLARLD
(In general: qHTS replaces the single test concentration by a dilution series.)
Regarding `COc1ccc(OCCCC(=O)Nc2cccc(S(=O)(=O)N3CCCCCC3)c2)cc1`, the activity, negative = inhibition was -48.2% [at 12.7 µM] (inactive). Turning to `CCCCc1ccc(NC(=O)CN2C(=O)NC(Cc3ccccc3)C2=O)cc1` (configuration not stated), the Potency result is “inactive”.

Turning to `C/C(=N\NS(=O)(=O)c1cccc([N+](=O)[O-])c1)c1cc2ccccc2o1`, the Potency is 12.6 µM (active). As for `CCOC(=O)N1CCN(CC(=O)Nc2ccc(F)cc2)CC1`, the activity, negative = inhibition is -2.68% [at 102 µM] (inactive). As for `CCc1ccccc1OCC(=O)Nc1ccc(C)c(S(=O)(=O)N2CCCCCC2)c1`, the activity, negative = inhibition is 18.3% [at 12.7 µM] (inactive).

As for `COc1ccc(CCNC(=O)Cn2c(=O)cc(C(F)(F)F)c3c(C)nn(C)c32)c(OC)c1`, the Potency result was “inactive”. The same measure, in the same setting: the result for `CCOC(=O)c1c(C)oc2nc(C)nc(Nc3ccc(CC)cc3)c12` reads “inactive”. On to `Cc1ccc(Cn2c(=N)c(S(=O)(=O)c3ccc(C)cc3)cc3c(=O)n4ccccc4nc32)cc1`, for which the Potency result was “inactive”. On the same count and under the same terms, with `COc1ccccc1CNC(=O)C(Cc1ccccc1)NS(=O)(=O)c1ccc2c(c1)oc(=O)n2C` (configuration not stated) the entry was “inactive”; with `CCCn1c(O)c(CN2CCCC(C)C2)c(C)c(C#N)c1=O` (configuration not stated), 14.1 µM (active). Still for that read-out and setting: with `CN(CC1CCCO1)S(=O)(=O)c1ccc(C(=O)Nc2ccc([N+](=O)[O-])cc2)cc1` (configuration not stated) the entry was “inactive”. With `Cc1cc(F)ccc1NC(=O)C(C)n1c2ccccc2c2nc(=O)cc(C)n21` (configuration not stated), the Potency result was “inactive”. For `CCOC(=O)c1c(NC(=O)c2cc(-c3ccc(Cl)cc3)on2)sc2c1CCCC2`, the Potency was 6.31 µM (active). For `O=S(=O)(NC(=S)Nc1ccccc1)c1ccc(F)cc1`, the Potency was 1.58 µM (active). As for `CCCCNc1ccc(-c2nc(-c3ccncc3)no2)cc1[N+](=O)[O-]`, the Potency result was “inactive”. Consider `Cc1ccc(NC(=O)CSc2nc3ccccc3c3nc(CCn4cncc4C)nn23)cc1F`, for which the Potency entry was “inactive”. The same measure, in the same setting: with `COc1ccccc1CNC(=O)c1ccc(-n2c(C)cc3c2CCCC3)cc1` the entry was “inactive”. With `O=C1Nc2c(Br)cc(Br)cc2C1(O)N1CCOCC1` (configuration not stated), the activity, negative = inhibition was 5.27% [at 12.7 µM] (inactive). On to `Cc1ccc(CN2CCN(c3ncccn3)CC2)c(C)c1`, for which the Potency is 10 µM (active). On the same count and under the same terms, the result for `COc1cc2nc(NCC(C)c3ccccc3)n3nc(-c4ccccc4)nc3c2cc1OC` (configuration not stated) reads “inactive”; that for `Oc1c(C(c2ccccc2Cl)N2CCOCC2)sc2nc(-c3ccco3)nn12` (configuration not stated), “inactive”. Same read-out and setting: the result for `CC(=O)Nc1ccc(NC(=O)CCCc2nc(-c3ccc(C(C)(C)C)cc3)no2)cc1` reads “inactive”; that for `Cc1nc2ccccc2c(-c2ccccc2)c1C(=O)c1ccccc1`, “inactive”.

Take `CC1(c2ccc3ccccc3c2)NC(=O)NC1=O` (configuration not stated): the Potency entry was “inactive”. Same read-out and setting: the result for `CCCCn1c(=S)[nH]c2ccccc2c1=O` reads “inactive”. Consider `Cn1c(Cc2csc(N)n2)nnc1SC/C=C/c1ccccc1`, for which the activity, negative = inhibition is 12.8% [at 12.7 µM] (inactive). Take `O=[N+]([O-])c1cc(Br)c(O)c(/C=N/Nc2nc3ccccc3s2)c1`: the activity, negative = inhibition was 115% [at 102 µM] (inactive). With `CN1CCN(S(=O)(=O)c2ccc(NC(=S)NC(=O)C3CC3)cc2)CC1`, the Potency result is “inactive”.

As to `CCOc1ccc(NS(=O)(=O)c2ccc(OCC(=O)NCCCOC)cc2)cc1`, the activity, negative = inhibition was 1.35% [at 12.7 µM] (inactive). Turning to `COC(=O)c1cc(S(=O)(=O)NCC2CCN(Cc3ccc(Cl)cc3)CC2)cn1C`, the Potency result was “inactive”. Take `CCOc1cc(/C=C/c2nc3ccccc3c(=O)[nH]2)cc(Br)c1OC`: the Potency was 50.1 µM (active). Still for that read-out and setting: the result for `Cc1cc(C(=O)OC(C)C(=O)NC2CCCCC2C)c(C)o1` (configuration not stated) reads “inactive”. On the same count and under the same terms, the result for `Cc1cc(C)cc(NC(=S)NCCCN2CCOCC2)c1` reads “inactive”. The same measure, in the same setting: the result for `COc1ccc(C(=O)Nc2cccc(C(=O)OCc3cc(=O)n4c5c(sc4n3)CCCC5)c2)cc1` reads “inactive”. Take `Cc1ccc(CN(C(=O)c2ccccc2[N+](=O)[O-])c2ccccn2)cc1`: the Potency entry was “inactive”. Still for that read-out and setting: the result for `COc1ccc(N2C(=O)C3CCCN3C2c2cccc(OC)c2)cc1` (configuration not stated) reads “inactive”. The same measure, in the same setting: the result for `COc1ccc(NS(=O)(=O)c2ccc3oc(SCC(N)=O)nc3c2)cc1` reads “inactive”. With `CCCc1cc(=O)oc2c(C)c(OCC(=O)Nc3ccccn3)ccc12`, the activity, negative = inhibition is -3.15% [at 0.0925 µM] (inactive). Turning to `CCC1(C)CC(=O)c2c(ccc3oc(C(=O)Nc4ccc(C(C)=O)cc4)c(C)c23)O1` (configuration not stated), the Potency entry is “inactive”. Regarding `CCN(CC)c1ccc(NC(=O)CCc2nnc3ccc(N4CCCCC4)nn23)c(C)c1`, the Potency was 44.7 µM (active). Consider `COc1ccc(/C=C2/C(=O)OCc3cc(OC)c(OC)cc32)c(OC)c1`, for which the Potency entry is “inactive”. Still for that read-out and setting: with `Cc1ccc2ncc(C(=O)Nc3ccc(OC(F)(F)F)cc3)c(=O)n2c1` the entry was “inactive”; with `Nc1ccc2nc3c(=O)[nH]c(=S)[nH]c3nc2c1`, 10 µM (active). Still for that read-out and setting: the result for `COc1ccc(-c2noc(C(C)NS(=O)(=O)c3ccc(NC(C)=O)cc3)n2)cc1` (configuration not stated) reads “inactive”. On the same count and under the same terms, with `COc1cccc(NC(=O)C(Sc2nc3ccccc3c(=O)n2CC(C)C)c2ccccc2)c1` (configuration not stated) the figure was 79.4 µM (active); with `Cc1cc(-c2csc(N)n2)c(C)n1-c1ccccc1`, 11.2 µM (active); with `COC(=O)c1ccc(NC(=O)CCc2c(C)nn(-c3ccc(N4CCCC4)nn3)c2C)cc1`, “inactive”.

With `Cc1nc2cnc(Nc3ccccc3)nc2n(C[C@H]2CCCO2)c1=O`, the activity, negative = inhibition was 8.09% [at 0.501 µM] (inactive). For `COc1ccc(CCn2nnnc2C(c2ccccc2)N2CCN(C)CC2)cc1OC` (configuration not stated), the Potency is 70.8 µM (active). Still for that read-out and setting: with `CCC1=Nc2cc(C(=O)NCCCOC(C)C)ccc2Sc2ccc(C)cc21` the entry was “inactive”. For the compound `CC(=O)Nc1cccc(/C(C)=N/NC(=O)c2ccccc2Cl)c1`, the Potency entry was “inactive”. On the same count and under the same terms, with `COc1ccccc1Nc1cc(C(=O)NCCCN(C)C2CCCCC2)c2ccccc2n1` the entry was “inactive”.

Take `COc1ccc(CCNC(=O)C(=O)NCC(c2ccco2)S(=O)(=O)c2cccs2)cc1OC` (configuration not stated): the Potency result is “inactive”. On the same count and under the same terms, with `Cc1c(CNC2CCCCC2)c(C(=O)O)c(C)n1Cc1cccc(Cl)c1` the entry was “inactive”; with `O=C(CSc1nc(Nc2ccc(F)c(F)c2)c2ccccc2n1)c1ccc(Cl)cc1`, “inactive”. Regarding `CSc1ccc(CCNC(=O)c2ccc3c(c2)nc2n3CCOC2)cc1`, the Potency entry is “inactive”. On the same count and under the same terms, with `CCOC(=O)CNc1nc(Cl)nc(Nc2ccccc2)n1` the entry was “inactive”. The same measure, in the same setting: the result for `CCCc1cc(C(=O)Nc2ccc(Cl)cn2)cs1` reads “inactive”; that for `COc1ccc(Cl)cc1C(=O)NNC(=S)NC1CCCC1`, “inactive”; that for `Cc1nn(Cc2ccc(F)cc2)c(C)c1NC(=O)c1cc(CC(C)C)on1`, “inactive”. Same read-out and setting: the result for `CCOc1ccc(NC(=O)c2cc3c(=O)n(Cc4cccs4)ccc3nc2C)cc1` reads “inactive”; that for `NCCCC[C@@H]1NC(=O)[C@H](CCC(=O)O)NC(=O)c2cc([N+](=O)[O-])cc(I)c2NCC[C@@H](C(N)=O)NC1=O`, 14.1 µM (active). `Cc1ccc(C(=O)C[n+]2cc(-c3ccccc3)n3c2CCCCC3)cc1`: the Potency entry is “inactive and 50.1 µM (active)”. Same read-out and setting: the result for `O=S(=O)(NCCc1ccncc1)c1ccccc1` reads “inactive”. For `CCN(CC)c1ccc(NC(=O)CN2CCN(c3ccccn3)CC2)cc1`, the Potency was 44.7 µM (active). Turning to `O=C(Nc1ccc(Br)cc1)c1ccc(Br)c(S(=O)(=O)NCc2ccccc2)c1`, the Potency entry was “inactive”. On the same count and under the same terms, the result for `Cn1nnnc1SCC(=O)NNC(=O)c1ccc(Br)cc1` reads “inactive”.
